ChEMBL document CHEMBL1961873, “Compounds: GSK PKIS; Assays: Nanosyn kinase panel” (2012)

Tested on: Platelet-derived growth factor receptor alpha (Homo sapiens), P16234 [T674I]
Details: at 1 µM

Platelet-derived growth factor receptor alpha (Homo sapiens), P16234 [T674I], sequence (P16234 whole entry T674I): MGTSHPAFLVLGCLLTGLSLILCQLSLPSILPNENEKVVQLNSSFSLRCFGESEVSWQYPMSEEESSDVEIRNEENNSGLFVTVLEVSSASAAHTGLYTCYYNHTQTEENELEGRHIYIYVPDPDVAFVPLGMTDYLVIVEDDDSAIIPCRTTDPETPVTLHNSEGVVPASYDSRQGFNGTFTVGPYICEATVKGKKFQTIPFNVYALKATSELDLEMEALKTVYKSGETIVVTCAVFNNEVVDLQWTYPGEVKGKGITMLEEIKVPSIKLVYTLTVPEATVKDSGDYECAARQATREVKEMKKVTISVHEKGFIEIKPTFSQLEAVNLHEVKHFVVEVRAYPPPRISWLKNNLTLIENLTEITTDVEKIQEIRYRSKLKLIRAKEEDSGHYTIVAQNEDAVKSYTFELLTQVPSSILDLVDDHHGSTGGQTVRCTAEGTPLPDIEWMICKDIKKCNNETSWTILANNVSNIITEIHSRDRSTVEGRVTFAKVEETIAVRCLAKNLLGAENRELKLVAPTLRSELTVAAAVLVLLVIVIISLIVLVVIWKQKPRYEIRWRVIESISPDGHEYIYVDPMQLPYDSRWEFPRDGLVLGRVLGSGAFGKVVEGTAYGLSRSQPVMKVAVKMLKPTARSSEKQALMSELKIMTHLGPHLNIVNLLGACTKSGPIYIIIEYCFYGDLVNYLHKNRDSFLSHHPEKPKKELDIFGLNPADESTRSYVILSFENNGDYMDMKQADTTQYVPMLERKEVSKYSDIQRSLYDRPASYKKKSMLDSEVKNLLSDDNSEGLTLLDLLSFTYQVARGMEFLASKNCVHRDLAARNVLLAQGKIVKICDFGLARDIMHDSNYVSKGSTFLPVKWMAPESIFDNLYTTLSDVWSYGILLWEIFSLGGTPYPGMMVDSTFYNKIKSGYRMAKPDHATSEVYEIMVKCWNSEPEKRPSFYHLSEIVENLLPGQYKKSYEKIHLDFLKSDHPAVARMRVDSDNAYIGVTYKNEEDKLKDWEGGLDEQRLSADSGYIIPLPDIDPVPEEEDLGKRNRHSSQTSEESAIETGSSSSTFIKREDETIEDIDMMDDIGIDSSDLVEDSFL

| Structure (SMILES) | inhibition |
| --- | --- |
| COc1cccc(-n2nc(C)c3c(N/N=C(\C)c4ccncc4)ncnc32)c1 | 4.43% |
| N#Cc1c(NC(=O)c2ccccc2F)sc2c1CCCC2 | 4.03% |
| COc1cc2ncnc(Nc3ccc4c(cnn4Cc4ccccc4)c3)c2cc1OC | 17% |
| Cc1cc(O)cc(C)c1/C=C/c1cncc(C(=O)N(C)C)c1 | 1.18% |
| NS(=O)(=O)c1ccc(NC=C2C(=O)Nc3ccc4ncsc4c32)cc1 | 90% |
| NS(=O)(=O)c1ccc(-c2cc3ccncc3cc2OCc2ccccc2)cc1 | 9.33% |
| Cc1ccc2c(-c3ccnc(Nc4ccc5c(c4)OCCO5)n3)c(-c3ccc(C(F)(F)F)cc3)nn2n1 | 2.96% |
| Cc1cc(-c2ccccn2)cc(C)c1/C=C/c1cncc(-c2nn[nH]n2)c1 | 8.72% |
| COc1cc(/C=N/Nc2ncnc3c2cnn3C(C)C)ccc1O | 4.12% |
| COC(=O)c1cncc(/C=C/c2c(C)cc(O)cc2C)c1 | 6.85% |
| COc1ccc2ncnc(Nc3ccc(OCc4ccccc4)cc3)c2c1 | 4.95% |
| Cc1ccc(O)cc1Nc1ccnc2ccc(S(C)(=O)=O)cc12 | 14.8% |
| CC(C)c1ccc(Nc2nccc(-c3cnn4ncccc34)n2)cc1 | 63.6% |
| COc1cc2ncn(-c3cc(OCc4ccccc4S(C)(=O)=O)c(C#N)s3)c2cc1OC | 36.1% |
| Nc1nccc(C#Cc2cncnc2Nc2ccc(OCc3cccc(F)c3)c(Cl)c2)n1 | 7.68% |
| [O-][S+]1CCN(Cc2ccc(-c3ccc4ncnc(Nc5ccc(OCc6ccccc6)c(Cl)c5)c4c3)o2)CC1 | 7.9% |
| CCS(=O)(=O)c1ccc(OC)c(Nc2nccc(N(C)c3ccc4c(C)n[nH]c4c3)n2)c1 | 12.5% |
